Our source for the Potency values is PubChem BioAssay (Tox21).

Molecules are shown by their SMILES. “And” between values parts separate entries of the source, which are not always exact repeats. Equal values may be shown once. Records with an inconclusive call do not appear. Entries that show only a call come without a potency. Some structures have more than one record in an assay (separate samples or runs), and their calls can disagree. The source made the active and inactive calls. Unless noted, the call rests on the fitted dose curve; in most records, active means well fitted cell-killing curve with a large enough effect in the repeat runs; inconclusive means weak or mixed curves, or effect the other way; inactive means no such curve, though single readings can be large or run the other way.
Potency means the concentration at half of the fitted maximal effect.

Sequence of Progesterone receptor (Homo sapiens) (P06401 whole entry, looked up): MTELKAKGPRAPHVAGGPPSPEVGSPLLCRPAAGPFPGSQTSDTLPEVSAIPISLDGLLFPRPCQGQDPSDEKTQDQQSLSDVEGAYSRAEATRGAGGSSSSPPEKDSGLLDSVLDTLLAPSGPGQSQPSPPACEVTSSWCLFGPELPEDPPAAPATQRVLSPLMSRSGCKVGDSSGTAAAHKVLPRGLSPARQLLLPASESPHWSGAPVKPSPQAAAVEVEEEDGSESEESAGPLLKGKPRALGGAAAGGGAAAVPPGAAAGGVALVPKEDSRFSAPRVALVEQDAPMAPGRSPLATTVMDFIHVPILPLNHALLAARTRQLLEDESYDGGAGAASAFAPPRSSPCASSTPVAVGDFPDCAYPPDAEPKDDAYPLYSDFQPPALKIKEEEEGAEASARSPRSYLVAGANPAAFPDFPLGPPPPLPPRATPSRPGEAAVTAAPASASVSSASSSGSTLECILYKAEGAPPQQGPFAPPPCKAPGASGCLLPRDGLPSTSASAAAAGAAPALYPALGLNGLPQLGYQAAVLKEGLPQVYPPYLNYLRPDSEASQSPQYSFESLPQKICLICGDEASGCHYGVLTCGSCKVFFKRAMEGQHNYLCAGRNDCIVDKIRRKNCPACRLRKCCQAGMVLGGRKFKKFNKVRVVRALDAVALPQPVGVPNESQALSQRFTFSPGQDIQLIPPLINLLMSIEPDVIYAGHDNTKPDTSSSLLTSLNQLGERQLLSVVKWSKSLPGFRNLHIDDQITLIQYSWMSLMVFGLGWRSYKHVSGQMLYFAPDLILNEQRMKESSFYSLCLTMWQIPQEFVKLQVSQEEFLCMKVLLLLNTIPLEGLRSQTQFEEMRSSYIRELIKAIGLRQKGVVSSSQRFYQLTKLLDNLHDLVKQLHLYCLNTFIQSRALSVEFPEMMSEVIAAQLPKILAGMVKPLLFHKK

The target of one test is Progesterone receptor (Homo sapiens) (UniProt P06401). Kind of test: qHTS assay to identify small molecule antagonists of the progesterone receptor (PR) signaling pathway (AID 1346795; active means well fitted inhibition curve with a large enough effect in the signal ratio in the repeat runs, not every such curve was filed as active; the % refers to the signal ratio). Particulars: PR-UAS-bla HEK293T, beta-lactamase FRET ratio, 16 h; series mostly up to 92.4 µM. In outline:
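PR-UAS-bla HEK293T cells carrying a UAS-driven beta-lactamase reporter were plated in medium with 2% charcoal-stripped FBS and rested 6 hr at 37C. Compounds were added with 1 nM R5020 (final) for 16 hr, then FRET substrate loaded 2 hr at room temperature.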
On the technique in general: qHTS replaces the single test concentration by a dilution series.
Regarding `O=Cc1ccccc1C=O`, the Potency result was “inactive”.
Take `C=C[Si](OCCOC)(OCCOC)OCCOC`: the Potency result was “inactive”.
Regarding `O=C1OC2(c3ccccc31)c1cc(I)c(O)c(I)c1Oc1c2cc(I)c(O)c1I`, the Potency entry was “inactive”.
Turning to `CC(=O)O[C@]1(C(C)=O)CC[C@H]2[C@@H]3C=C(Cl)C4=CC(=O)CC[C@]4(C)[C@H]3CC[C@@]21C`, the Potency entry is “inactive”.
`CCOC(=O)C(C)Oc1ccc(Oc2cnc3cc(Cl)ccc3n2)cc1` (centres undefined): the Potency result is “inactive”.
In the case of `O=C(O)CCCCCCCCCCCC(=O)O`, the Potency entry was “inactive”.
Take `Cc1ccc(C(C)(C)C)c(O)c1`: the Potency entry was “inactive”.
Regarding `C=C[C@H]1CN2CC[C@H]1C[C@H]2[C@H](O)c1ccnc2ccc(OC)cc12`, the Potency result is “inactive”.
Same read-out and setting: the same measure for `C=C[C@H]1CN2CC[C@H]1C[C@@H]2[C@@H](O)c1ccnc2ccc(OC)cc12`: “inactive”.
As to `CC(C)(C)c1cccc(C(C)(C)C)c1O`, the Potency entry was “inactive”.
As to `CCC/C=C/C=O`, the Potency entry was “inactive”.
Regarding `OC[C@H]1O[C@@H]2O[C@H]3[C@H](O)[C@@H](O)[C@@H](O[C@H]4[C@H](O)[C@@H](O)[C@@H](O[C@H]5[C@H](O)[C@@H](O)[C@@H](O[C@H]6[C@H](O)[C@@H](O)[C@@H](O[C@H]7[C@H](O)[C@@H](O)[C@@H](O[C@H]1[C@H](O)[C@H]2O)O[C@@H]7CO)O[C@@H]6CO)O[C@@H]5CO)O[C@@H]4CO)O[C@@H]3CO`, the Potency result was “inactive and 22.9 µM (active)”.
Turning to `CN(C)CCCN1c2ccccc2Sc2ccc(Cl)cc21`, the Potency is 43.3 µM (active) and 21.1 µM (active).
For `Cc1ccc(C)c(O)c1`, the Potency entry was “inactive”.
On the same count and under the same terms, the same measure for `COC(=O)CC(=O)OC`: “inactive”; for `Nc1ccc(O)c(N)c1`: “inactive”; for `NCCS(=O)(=O)O`: “inactive”.
Still for that read-out and setting: next, `c1ccc2ncccc2c1`: “inactive”; `O=C(O)c1cc(=O)[nH]c(=O)[nH]1`: “inactive”.
Same read-out and setting: next, `C=CCCCCCCCCCC`: “inactive”.
Turning to `CCC(=O)O[C@H]1[C@H](O[C@@H]2[C@@H](C)[C@H](O[C@H]3C[C@@](C)(OC)[C@@H](O)[C@H](C)O3)[C@@H](C)C(=O)O[C@H](CC)[C@@](C)(O)[C@H](O)[C@@H](C)C(=O)[C@H](C)C[C@@]2(C)O)O[C@H](C)C[C@@H]1N(C)C`, the Potency result was “inactive”.
As for `CC1(C)NC(=O)N(c2ccc([N+](=O)[O-])c(C(F)(F)F)c2)C1=O`, the Potency is 17.2 µM (active) and 11.9 µM (active).
The same measure, in the same setting: the same measure for `CC(=O)OC(C)C`: “inactive”; for `COC(=O)c1ccc(C)cc1`: “inactive”; for `CC(=O)O[C@]1(C(C)=O)CC[C@H]2[C@@H]3C=C(C)C4=CC(=O)CC[C@]4(C)[C@H]3CC[C@@]21C`: “inactive”.
Same read-out and setting: the same measure for `Oc1c(Cl)ccc(Cl)c1Cl`: “inactive”.

Test system in another test: not listed separately
Description: qHTS assay to identify small molecule antagonists of the progesterone receptor (PR) signaling pathway - cell viability counter screen (AID 1346798). Further: nearly all actives have a fitted effect of over 50% in size. As to conditions: PR-UAS-bla HEK293T viability, CellTiter-Glo luminescence, 16 h; series mostly up to 92.4 µM. The gist of the method:
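PR-UAS-bla HEK293T cells in medium with 2% charcoal-stripped FBS were treated with compounds plus R5020 for 16 hr at 37C. Cell viability was then read by CellTiter-Glo luminescence after 30 min at room temperature in the same wells.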
For `O=Cc1ccccc1C=O`, the Potency entry was “inactive”.
`C=C[Si](OCCOC)(OCCOC)OCCOC`: the Potency entry was “inactive”.
Still for that read-out and setting: the same measure for `C=C[C@@]1(C)CC(=O)[C@]2(O)[C@@]3(C)[C@@H](O)CCC(C)(C)[C@@H]3[C@H](O)[C@H](OC(C)=O)[C@@]2(C)O1`: 24.3 µM (active) and 15 µM (active); for `OC[C@@H](O)[C@@H](O[C@@H]1O[C@H](CO)[C@H](O)[C@H](O)[C@H]1O)[C@H](O)[C@@H](O)CO`: “inactive”; for `NCCN`: “inactive”.
Still for that read-out and setting: next, `O=C1OC2(c3ccccc31)c1cc(I)c(O)c(I)c1Oc1c2cc(I)c(O)c1I`: “inactive”; `CC(=O)O[C@]1(C(C)=O)CC[C@H]2[C@@H]3C=C(Cl)C4=CC(=O)CC[C@]4(C)[C@H]3CC[C@@]21C`: “inactive”; `O=C(CCCN1CCC(O)(c2ccc(Cl)cc2)CC1)c1ccc(F)cc1`: “inactive”.
The same measure, in the same setting: next, `CCOC(=O)C(C)Oc1ccc(Oc2cnc3cc(Cl)ccc3n2)cc1` (centres undefined): “inactive”; `O=C(O)CCCCCCCCCCCC(=O)O`: “inactive”.
On to `Cc1ccc(C(C)(C)C)c(O)c1`, for which the Potency result is “inactive”.
Turning to `C=C[C@H]1CN2CC[C@H]1C[C@H]2[C@H](O)c1ccnc2ccc(OC)cc12`, the Potency result is “inactive”.
Consider `C=C[C@H]1CN2CC[C@H]1C[C@@H]2[C@@H](O)c1ccnc2ccc(OC)cc12`, for which the Potency result is “inactive”.
Consider `CC(C)(C)c1cccc(C(C)(C)C)c1O`, for which the Potency result is “inactive”.
The same measure, in the same setting: next, `OC[C@H]1O[C@@H]2O[C@H]3[C@H](O)[C@@H](O)[C@@H](O[C@H]4[C@H](O)[C@@H](O)[C@@H](O[C@H]5[C@H](O)[C@@H](O)[C@@H](O[C@H]6[C@H](O)[C@@H](O)[C@@H](O[C@H]7[C@H](O)[C@@H](O)[C@@H](O[C@H]1[C@H](O)[C@H]2O)O[C@@H]7CO)O[C@@H]6CO)O[C@@H]5CO)O[C@@H]4CO)O[C@@H]3CO`: “inactive”; `CN(C)CCCN1c2ccccc2Sc2ccc(Cl)cc21`: 27.3 µM (active) and 29.8 µM (active); `Cc1ccc(C)c(O)c1`: “inactive”.
Still for that read-out and setting: the same measure for `COC(=O)CC(=O)OC`: “inactive”; for `Nc1ccc(O)c(N)c1`: “inactive”.
Same read-out and setting: next, `NCCS(=O)(=O)O`: “inactive”.
For `c1ccc2ncccc2c1`, the Potency result was “inactive”.
The same measure, in the same setting: the same measure for `COCCOCCOCCO`: “inactive”.
The same measure, in the same setting: the same measure for `CCCCCCCC/C=C\CCCCCCCC(=O)O`: “inactive”.
As to `COc1cc([C@H]2Oc3cc([C@H]4Oc5cc(O)cc(O)c5C(=O)[C@@H]4O)ccc3O[C@@H]2CO)ccc1O`, the Potency result is “inactive”.
Still for that read-out and setting: the same measure for `C=CCCCCCCCCCC`: “inactive”; for `CC/C=C\C/C=C\C/C=C\CCCCCCCC(=O)O`: “inactive”.
The same measure, in the same setting: next, `[O-]/[N+](=N\O)c1ccccc1`: “inactive”; `Cc1cccc(Nc2ccccc2C(=O)O)c1C`: “inactive”.
Consider `CC1(C)NC(=O)N(c2ccc([N+](=O)[O-])c(C(F)(F)F)c2)C1=O`, for which the Potency entry is “inactive”.
On the same count and under the same terms, the same measure for `CC(=O)OC(C)C`: “inactive”; for `COC(=O)c1ccc(C)cc1`: “inactive”.
`CCCCCCCCCCC(CO)CCCCCCCC` (centres undefined): the Potency entry is “inactive”.
The same measure, in the same setting: the same measure for `Oc1c(Cl)ccc(Cl)c1Cl`: “inactive”.
